Screen size: about 1,800 compounds; fewer than 10 were called active. Inconclusive results (about 44%) are left out.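 The calls were made as follows: active = compound lowering the normal-ribosome reporter at least twice as much as the humanized-ribosome reporter, growth loss under a set limit; inconclusive = no clear call, values can overlap the other calls; inactive = the rest.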 The list is a sample of the results.
Assay: growth inhibition of wild-type GFP E. coli, dose response, h34 mutant RFP, cherry-pick (AID 977624)
Conditions: E. coli wild-type GFP strain growth, fluorescence, 24 h; series mostly up to 50 µM

outcome, inactive:
COc1cccc(NC(=O)c2ccc(C(=O)c3ccccc3)o2)c1
COc1ccc(C(=O)C2CCCN(C(=O)c3noc4c3CCCC4)C2)cc1F (stereo not drawn)
COc1ccc(C(=O)N(c2ccccc2)c2nccc3ccccc23)cc1OC
COc1ccc(C2CC(=O)CCN2S(=O)(=O)c2ccc(C)cc2)cc1 (stereo not drawn)
O=C(NCc1ccc(S(=O)(=O)Nc2ccccc2Cl)s1)c1ccccc1
Cc1ccc(C)c(-c2[nH]ncc2CN2CCCC(CO)(Cc3ccccc3C)C2)c1 (stereo not drawn)
Cc1nn(-c2cccc(Cl)c2)nc1C(=O)O
CC1CCN(c2ccc3nnc(CCC(=O)Nc4cccc(F)c4)n3n2)CC1
O=C1c2ccccc2NC(c2ccc(-c3cccc([N+](=O)[O-])c3)o2)N1O (stereo not drawn)
COc1ccc(OC)c(-c2csc(NC(=O)C3COc4ccccc4O3)n2)c1 (stereo not drawn)
COc1ccc(-n2nc3cc(N)c(Br)cc3n2)cc1
CN1C(=O)c2cc(NC(=O)c3cccc(F)c3)ccc2OC[C@H]2O[C@@H](CC(=O)N3CCc4ccccc4C3)CC[C@@H]21
Brc1cc2c(cc1Br)OCCOCCOCCO2
COC(=O)CC#C[C@H](C)[C@@H](NS(=O)(=O)c1ccc([N+](=O)[O-])cc1)C(C)(C)C
Cc1cc(C(=O)NCCC2=CCCCC2)ccc1[N+](=O)[O-]
CN(C)S(=O)(=O)c1ccc(Cl)c(C(=O)OCC(=O)NC(=O)c2cccn2C)c1
COC(=O)c1cc(S(=O)(=O)NCc2ccc3c(c2)OCO3)cn1C
Cc1ccc(-c2cc(-c3ccc(C)cc3)[n+](-c3ccc(C(=O)[O-])cc3)c(-c3ccc(C)cc3)c2)cc1
CC(=O)Nc1ccc(NS(=O)(=O)c2ccc(Cl)s2)cc1
CN(c1ccc(C(=O)NCc2cccs2)cc1)S(=O)(=O)c1ccccc1
CCn1nc(C(=O)OCc2cccc(S(=O)(=O)N(C)C)c2)c2ccccc2c1=O
COc1cccc(NC(=O)CSc2nc3c(sc4ccccc43)c(=O)n2CCN(C)C)c1
O=C(CC1C(=O)NCCN1CC1CCCCC1)NCc1ccc(F)cc1F (stereo not drawn)
CC(=O)N1CCN(c2nc(-c3cccs3)nc3ccccc23)CC1
COc1ccc(NC(=O)c2sccc2-n2cccc2)cc1
O=C(Cc1ccc(NC(=O)C2CCCN(C(=O)CCc3ccccc3)C2)cc1)Nc1cccc(C(=O)N2CCCC2)c1 (stereo not drawn)
COc1ccc(Nc2nc(NCCO)nc(N3CCCC3)n2)cc1
CC(C)[C@H](NC(=O)c1ccc([N+](=O)[O-])cc1Cl)C(=O)N1CCN(C/C=C/c2ccccc2)CC1
COc1ccccc1NC(=O)CN1CCSc2ccccc21
O=C(NCc1ccccc1Cl)[C@H]1CCCN1C(=O)[C@H]1CCCN1C(=O)c1cccc2ccccc12
CC1(C(=O)Nc2ccc3c(c2)OCCO3)CSCC(=O)N1CCOc1ccccc1 (stereo not drawn)
O=S(=O)(c1cnc(Cl)c(Cl)c1)N1CCCc2ccccc21
CCOC(=O)C1(CCCc2ccccc2)CCN(C(=O)CCn2cncn2)CC1

Reference: PubChem BioAssay AID977624 (Broad Institute, 2014)
